For two sequences, binding signal results are on record in PMC7862700, “An all-to-all approach to the identification of sequence-specific readers for epigenetic DNA modifications on cytosine”.

Holding throughout (assay): DAPPL (digital affinity profiling via proximity ligation, sequencing); 10 mM Tris-HCl pH 7.5, 50 mM NaCl, 1 mM DTT, 4% glycerol, room temperature, 30 min; GST-TFs on glutathione beads, 16-mer random dsDNA library, 0.1% formaldehyde crosslink after washing; high values mean tight binding
Common to all, as to details: protein: recombinant; tags: N-terminal GST; dsDNA, one strand shown

One test deals with T1, FLI1 (Homo sapiens, UniProt Q01543 1-452).
T1 sequence: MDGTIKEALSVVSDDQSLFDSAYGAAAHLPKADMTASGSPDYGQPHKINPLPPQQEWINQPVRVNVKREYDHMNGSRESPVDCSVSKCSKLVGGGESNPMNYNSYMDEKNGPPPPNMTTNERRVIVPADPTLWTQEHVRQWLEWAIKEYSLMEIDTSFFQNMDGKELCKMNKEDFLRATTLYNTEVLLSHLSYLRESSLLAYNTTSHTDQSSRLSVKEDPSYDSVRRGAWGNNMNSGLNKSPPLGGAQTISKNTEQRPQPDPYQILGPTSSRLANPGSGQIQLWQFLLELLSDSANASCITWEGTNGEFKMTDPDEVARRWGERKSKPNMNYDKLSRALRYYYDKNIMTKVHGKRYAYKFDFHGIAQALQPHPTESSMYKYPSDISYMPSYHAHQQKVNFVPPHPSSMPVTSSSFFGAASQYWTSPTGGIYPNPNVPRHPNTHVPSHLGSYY
The procedure, abridged:
(§1)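 Each value of binding signal is a hexamer's read frequency for a factor divided by the same hexamer's frequency in the tag-only sample. Barcoded, bead-captured GST fusions of human transcription factors made in yeast were pooled with that sample and incubated with 200 nmole of a random double-stranded 16-mer DNA library in Tris/NaCl/DTT/glycerol buffer at room temperature for 30 min. Washing, 0.1% formaldehyde crosslinking, proximity ligation, PCR and Illumina NextSeq500 sequencing followed.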

The next test deals with T2, ELK1 (Homo sapiens, UniProt P19419 1-428).
T2 sequence: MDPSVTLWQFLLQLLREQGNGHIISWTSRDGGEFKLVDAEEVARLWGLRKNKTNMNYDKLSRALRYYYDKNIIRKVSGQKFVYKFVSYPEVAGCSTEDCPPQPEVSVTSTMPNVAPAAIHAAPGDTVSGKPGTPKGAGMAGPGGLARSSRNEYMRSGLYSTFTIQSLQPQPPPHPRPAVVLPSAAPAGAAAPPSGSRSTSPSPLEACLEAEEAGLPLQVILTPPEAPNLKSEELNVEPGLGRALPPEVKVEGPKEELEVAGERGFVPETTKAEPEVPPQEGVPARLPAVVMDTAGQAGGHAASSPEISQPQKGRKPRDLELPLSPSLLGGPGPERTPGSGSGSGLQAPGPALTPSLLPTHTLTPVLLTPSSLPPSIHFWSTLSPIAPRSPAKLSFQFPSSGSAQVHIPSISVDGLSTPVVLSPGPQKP
The procedure, abridged:
as §1

The next test has as its target T3, GABPA (Homo sapiens, UniProt Q06546 1-454).
T3 sequence: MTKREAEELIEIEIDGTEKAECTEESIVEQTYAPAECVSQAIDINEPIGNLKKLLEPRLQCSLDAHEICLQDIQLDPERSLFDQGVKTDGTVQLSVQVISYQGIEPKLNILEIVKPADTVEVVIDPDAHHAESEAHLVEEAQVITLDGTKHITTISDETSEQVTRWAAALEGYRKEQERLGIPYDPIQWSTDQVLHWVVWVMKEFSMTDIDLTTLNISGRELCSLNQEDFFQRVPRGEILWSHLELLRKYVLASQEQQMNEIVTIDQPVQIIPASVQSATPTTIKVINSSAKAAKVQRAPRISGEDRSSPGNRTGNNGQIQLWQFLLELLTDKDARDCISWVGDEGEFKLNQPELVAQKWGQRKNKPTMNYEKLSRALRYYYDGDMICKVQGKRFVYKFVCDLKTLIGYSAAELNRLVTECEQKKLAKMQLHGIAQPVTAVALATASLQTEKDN
In outline:
as §1

The next test has as its target ELF4 (Homo sapiens, UniProt Q99607 1-663). In outline: as §1
In another test the target is T4, ELK4 (Homo sapiens, UniProt P28324-2 1-405).
T4 sequence: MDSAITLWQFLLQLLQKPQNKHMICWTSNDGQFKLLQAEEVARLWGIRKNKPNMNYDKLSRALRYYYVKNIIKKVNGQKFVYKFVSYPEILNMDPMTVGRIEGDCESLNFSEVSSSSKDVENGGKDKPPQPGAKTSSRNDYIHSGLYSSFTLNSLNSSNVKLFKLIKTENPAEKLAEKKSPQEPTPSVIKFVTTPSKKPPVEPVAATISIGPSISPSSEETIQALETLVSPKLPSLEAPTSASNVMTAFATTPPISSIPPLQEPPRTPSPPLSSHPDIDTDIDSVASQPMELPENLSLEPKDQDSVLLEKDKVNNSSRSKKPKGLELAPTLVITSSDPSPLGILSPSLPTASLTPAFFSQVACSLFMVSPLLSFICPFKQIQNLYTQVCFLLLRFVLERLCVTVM
In outline:
as §1

Another test addresses T5, ERF (Homo sapiens, UniProt P50548 1-548).
T5 sequence: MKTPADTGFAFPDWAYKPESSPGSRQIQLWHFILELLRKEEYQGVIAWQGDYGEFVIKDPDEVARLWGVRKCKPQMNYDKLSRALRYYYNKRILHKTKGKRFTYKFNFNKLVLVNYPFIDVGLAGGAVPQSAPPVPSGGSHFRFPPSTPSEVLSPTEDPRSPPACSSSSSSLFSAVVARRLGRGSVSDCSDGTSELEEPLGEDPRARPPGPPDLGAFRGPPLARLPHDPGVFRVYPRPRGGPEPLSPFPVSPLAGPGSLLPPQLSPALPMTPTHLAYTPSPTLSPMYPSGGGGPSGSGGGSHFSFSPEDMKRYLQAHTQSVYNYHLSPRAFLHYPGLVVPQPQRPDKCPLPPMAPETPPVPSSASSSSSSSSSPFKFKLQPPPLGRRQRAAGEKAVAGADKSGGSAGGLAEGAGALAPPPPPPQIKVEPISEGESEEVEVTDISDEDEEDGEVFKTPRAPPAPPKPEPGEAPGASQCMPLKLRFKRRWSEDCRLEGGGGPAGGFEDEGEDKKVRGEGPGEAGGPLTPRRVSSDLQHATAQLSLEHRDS
The procedure, abridged:
as §1

A further test has as its target T6, ETV3L (Homo sapiens, UniProt Q6ZN32 1-361).
T6 sequence: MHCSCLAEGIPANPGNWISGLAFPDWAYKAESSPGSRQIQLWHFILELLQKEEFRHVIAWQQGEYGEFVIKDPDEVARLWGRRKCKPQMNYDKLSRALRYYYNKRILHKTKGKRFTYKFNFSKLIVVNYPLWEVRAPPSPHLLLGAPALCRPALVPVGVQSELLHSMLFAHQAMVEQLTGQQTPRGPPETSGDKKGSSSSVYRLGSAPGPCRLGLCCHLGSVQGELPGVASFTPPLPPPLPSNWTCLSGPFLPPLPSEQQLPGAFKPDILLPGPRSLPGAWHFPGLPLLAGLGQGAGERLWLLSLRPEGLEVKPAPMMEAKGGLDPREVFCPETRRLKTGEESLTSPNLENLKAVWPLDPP
The procedure, abridged:
as §1

A further test concerns the target SPIB (Homo sapiens, UniProt Q01892 1-262). The procedure, abridged: as §1
A further test has as its target T7, ELK3 (Homo sapiens, UniProt P41970 1-407).
T7 sequence: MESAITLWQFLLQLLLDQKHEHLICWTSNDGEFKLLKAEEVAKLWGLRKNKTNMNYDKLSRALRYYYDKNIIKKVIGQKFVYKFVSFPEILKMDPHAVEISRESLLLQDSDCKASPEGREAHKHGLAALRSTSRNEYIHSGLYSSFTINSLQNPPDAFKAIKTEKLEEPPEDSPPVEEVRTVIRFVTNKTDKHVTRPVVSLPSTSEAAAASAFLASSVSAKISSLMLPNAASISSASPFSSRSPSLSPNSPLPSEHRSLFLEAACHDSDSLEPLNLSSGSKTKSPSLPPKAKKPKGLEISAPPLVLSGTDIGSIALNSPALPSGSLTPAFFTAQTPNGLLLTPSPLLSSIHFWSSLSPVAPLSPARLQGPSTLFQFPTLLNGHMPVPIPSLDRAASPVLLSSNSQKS
The procedure, abridged:
as §1

Another test addresses T8, ETV2 (Homo sapiens, UniProt O00321 1-342).
T8 sequence: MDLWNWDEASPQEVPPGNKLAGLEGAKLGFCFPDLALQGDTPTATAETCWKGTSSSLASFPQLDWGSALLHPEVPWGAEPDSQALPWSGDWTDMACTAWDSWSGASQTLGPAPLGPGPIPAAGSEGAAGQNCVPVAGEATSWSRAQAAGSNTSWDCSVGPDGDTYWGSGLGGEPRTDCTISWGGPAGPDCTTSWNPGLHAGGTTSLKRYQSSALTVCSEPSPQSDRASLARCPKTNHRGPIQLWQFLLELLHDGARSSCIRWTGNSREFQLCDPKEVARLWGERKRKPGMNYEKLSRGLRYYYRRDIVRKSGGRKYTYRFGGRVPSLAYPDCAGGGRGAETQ
In outline: as §1

Another test addresses ETV1 (Homo sapiens, UniProt P50549 1-477). In outline: as §1
The target in another test is T9, ETV3 (Homo sapiens, UniProt P41162-2 1-143).
T9 sequence: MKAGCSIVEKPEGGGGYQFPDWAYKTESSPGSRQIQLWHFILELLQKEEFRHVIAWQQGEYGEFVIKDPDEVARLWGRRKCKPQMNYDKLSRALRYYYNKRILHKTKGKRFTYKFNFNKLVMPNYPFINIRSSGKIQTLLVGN
In outline: as §1

Sequence of ELF4 (Q99607 whole entry): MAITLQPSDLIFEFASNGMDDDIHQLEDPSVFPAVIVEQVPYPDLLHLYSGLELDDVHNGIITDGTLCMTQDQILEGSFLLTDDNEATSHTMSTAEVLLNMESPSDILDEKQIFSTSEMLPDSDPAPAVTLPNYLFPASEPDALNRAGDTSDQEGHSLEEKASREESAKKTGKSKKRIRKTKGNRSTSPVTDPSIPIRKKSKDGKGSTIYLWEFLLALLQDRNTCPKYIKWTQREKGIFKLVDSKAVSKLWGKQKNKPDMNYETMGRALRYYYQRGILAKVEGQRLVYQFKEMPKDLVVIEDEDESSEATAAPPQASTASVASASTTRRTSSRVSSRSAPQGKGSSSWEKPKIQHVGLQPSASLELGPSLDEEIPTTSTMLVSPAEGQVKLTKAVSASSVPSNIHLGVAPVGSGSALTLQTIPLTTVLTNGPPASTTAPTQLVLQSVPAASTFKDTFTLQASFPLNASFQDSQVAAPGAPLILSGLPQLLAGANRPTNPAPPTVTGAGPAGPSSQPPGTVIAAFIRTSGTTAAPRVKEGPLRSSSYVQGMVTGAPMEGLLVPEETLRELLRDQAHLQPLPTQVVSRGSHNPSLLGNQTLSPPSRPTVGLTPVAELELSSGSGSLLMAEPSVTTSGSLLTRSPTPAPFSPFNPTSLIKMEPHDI
Sequence of SPIB (Q01892 whole entry): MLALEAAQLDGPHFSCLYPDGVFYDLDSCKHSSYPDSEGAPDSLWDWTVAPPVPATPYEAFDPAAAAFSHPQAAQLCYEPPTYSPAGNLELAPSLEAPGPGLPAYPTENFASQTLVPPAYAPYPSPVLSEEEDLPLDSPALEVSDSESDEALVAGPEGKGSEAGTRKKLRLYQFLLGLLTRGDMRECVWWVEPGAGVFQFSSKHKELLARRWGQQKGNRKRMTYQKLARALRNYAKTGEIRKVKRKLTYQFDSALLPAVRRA
Sequence of ETV1 (P50549 whole entry): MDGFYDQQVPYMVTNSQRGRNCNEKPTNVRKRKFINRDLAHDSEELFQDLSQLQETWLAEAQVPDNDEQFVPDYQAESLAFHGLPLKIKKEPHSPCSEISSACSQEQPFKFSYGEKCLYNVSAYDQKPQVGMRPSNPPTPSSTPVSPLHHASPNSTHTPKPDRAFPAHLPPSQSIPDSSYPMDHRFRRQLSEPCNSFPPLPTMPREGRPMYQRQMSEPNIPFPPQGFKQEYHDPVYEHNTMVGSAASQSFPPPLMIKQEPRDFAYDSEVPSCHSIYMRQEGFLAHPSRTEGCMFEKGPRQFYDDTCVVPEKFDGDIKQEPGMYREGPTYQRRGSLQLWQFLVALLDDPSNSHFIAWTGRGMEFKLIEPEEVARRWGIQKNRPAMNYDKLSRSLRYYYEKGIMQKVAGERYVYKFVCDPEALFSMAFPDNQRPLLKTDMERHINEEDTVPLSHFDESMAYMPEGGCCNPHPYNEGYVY

GACTGC: the binding signal is 1.03 fold enrichment (6-mer frequency, TF over GST control) with FLI1; 1.03 fold enrichment (6-mer frequency, TF over GST control) with ELK1; 1.11 fold enrichment (6-mer frequency, TF over GST control) with GABPA; 1.01 fold enrichment (6-mer frequency, TF over GST control) in the test with ELF4; 1.08 fold enrichment (6-mer frequency, TF over GST control) with ELK4; 1.03 fold enrichment (6-mer frequency, TF over GST control) with ERF. Moreover, the binding signal with ETV3L was 1.02 fold enrichment (6-mer frequency, TF over GST control).
Consider CAAGCT, for which the binding signal with FLI1 was 1.05 fold enrichment (6-mer frequency, TF over GST control); with SPIB it was 1.04 fold enrichment (6-mer frequency, TF over GST control); in the test with ELK3, 1.03 fold enrichment (6-mer frequency, TF over GST control); with ELF4, 1.02 fold enrichment (6-mer frequency, TF over GST control); with ELK4, 1.13 fold enrichment (6-mer frequency, TF over GST control); with ETV2, 1.02 fold enrichment (6-mer frequency, TF over GST control). Moreover, the binding signal was 1.04 fold enrichment (6-mer frequency, TF over GST control) with ETV1; 1.05 fold enrichment (6-mer frequency, TF over GST control) with ETV3L; 1.02 fold enrichment (6-mer frequency, TF over GST control) with ETV3.
